An excerpt weighted towards active compounds, which were near 8% of everything screened.
MCF10A rereplic: inducers of DNA re-replication in MCF 10A breast cells; MCF 10A DNA re-replication, Hoechst nuclear intensity, 48 h; Potency, µM (highest dose often 46.1 µM), most hits filed as activators; 350,000 tested, 2.9% active; AID 624296; note: nearly all actives have a fitted effect of over 50% in size
KB-V1 cytotox: kills drug-selected multidrug resistant KB-V1 cells | KB-V1 MDR cells viability, CellTiter-Glo, 72 h | Potency, µM (series often up to 46.1 µM), most hits filed as cytotoxic | 400,000 tested, 3.4% active; note: nearly all actives have a fitted effect of over 60% in size
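Cytotoxicity via CellTiter-Glo luminescence after 72 h compound exposure at 37 degrees C. Cells: drug-selected KB-V1 line, DMEM phenol-red free plus 10% FBS. Compounds tested at multiple concentrations; normalized data fitted to concentration-effect curves.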
SW480 rerep: inducers of DNA re-replication in SW480 colon cancer cells; SW480 DNA re-replication, Hoechst DNA content imaging, 48 h; Potency, µM (top dose mostly 46.1 µM), hits mostly activators; 340,000 tested, 1.8% active; note: nearly all actives have a fitted effect of over 55% in size
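Image-based DNA-content assay: after two days of treatment, nuclei were labelled with the DNA dye Hoechst and imaged, and hits were compounds raising the count of nuclei showing high fluorescence intensity.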
HT1080NT lethal: kills 2HG-producing HT-1080-NT fibrosarcoma cells. HT-1080-NT fibrosarcoma viability, CellTiter-Glo ATP luminescence, 48 h. Potency, µM (series often up to 46.1 µM), actives largely listed as cytotoxic. 360,000 tested, 1.6% active;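 note: NT is the 2HG producing partner of a matched IDH1 knockdown line; nearly all actives have a fitted effect of over 55% in size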
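Compounds were tested in concentration-response format on HT-1080-NT cells for 48 hours at 37 degrees C. Cell viability came from CellTiter-Glo luminescence; curves were classified by r2, response magnitude and activity.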
KB-3-1 cytotox: kills parental KB-3-1 adenocarcinoma cells; KB-3-1 viability, CellTiter-Glo ATP luminescence, 72 h; Potency, µM (titrated, usually from 46.1 µM), hits mostly cytotoxic; 400,000 tested, 1.4% active; AID 1347075; note: nearly all actives have a fitted effect of over 60% in size
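Parental KB-3-1 adenocarcinoma cells in phenol-red-free DMEM with 10% FBS were pin-treated with compounds at several concentrations, incubated 72 h at 37 °C, and viability read by CellTiter-Glo luminescence; concentration-effect curves were fitted after normalization.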
HT1080 IDH1KD tx: HT-1080 IDH1 knockdown cell toxicity (counter line); HT-1080 IDH1 knockdown viability, ATP luminescence, 48 h; Potency, µM (doses to about 46.1 µM), actives largely listed as cytotoxic; 360,000 tested, 2% active
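CellTiter-Glo luminescence after 48 h compound exposure at 37 degrees C of IDH1-knockdown HT-1080 cells in 5% FBS RPMI. %Activity scaled between DMSO wells and cell-free media wells, with curves fitted and assigned curve classes.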
Hits are given with their value; n = inactive; u = inconclusive; x = not tested or not shown. Calls come from the whole dose curve; as a rule, active = well fitted curve in the direction sought with a large enough effect; inconclusive = small, poorly fitted or top-dose-only effect, or another doubt; inactive = no such curve, though single readings can be large; an effect the other way counts as inactive or inconclusive.

SMILES	MCF10A rereplic	KB-V1 cytotox	SW480 rerep	HT1080NT lethal	KB-3-1 cytotox	HT1080 IDH1KD tx
CCc1cccc(NC(=O)C(NS(=O)(=O)c2ccc3nc(C)sc3c2)C(C)C)c1 (centres undefined)	x	n	x	x	n	x
COc1cccc(Nc2nc(C(N)COCc3ccccc3)cs2)n1 (centres undefined)	x	n	x	18µM	n	u
Cc1ccc(C)c(S(=O)(=O)Nc2cc3c4c(c2)CC(=O)N4CCC3)c1	n	11.6µM	n	n	u	n
c1ccc(-c2noc(-c3cccnc3NCc3ccco3)n2)cc1	x	n	x	x	n	x
O=[N+]([O-])c1cccc(-c2cn3nc(-c4ccccc4)c(-c4ccccc4)nc3n2)c1	u	n	5.8µM	n	n	n
CCN(CC)c1ccc(NC(=O)c2cc(Cl)ccc2OC)cc1	u	u	n	u	n	20.6µM
N#C/C(=C\c1cccc([N+](=O)[O-])c1)c1ccccn1	n	n	n	n	n	n
COc1cc(OC)nc(Nc2nc(C(N)Cc3ccc(C(F)(F)F)cc3)cs2)n1 (centres undefined)	x	u	x	18µM	u	u
CCOc1ccc(C2Nc3ccc4ccccc4c3-c3c2c(=O)oc2ccccc32)cc1 (centres undefined)	5.17µM	n	u	n	n	u
CCC(C)c1ccccc1NC(=O)c1cc2cccc([N+](=O)[O-])c2[nH]1 (centres undefined)	u	n	n	u	n	16µM
Cc1cc(=O)n2nc(N3CCC(C(=O)Nc4ccc(C(C)C)cc4)CC3)sc2n1	x	n	x	x	u	x
O=C1Nc2c(c(=O)[nH]c(=O)n2-c2ccccc2)C(C(F)(F)F)(C(F)(F)F)N1	n	n	n	n	u	n
CCC(=O)N1CCc2cc(Br)cc(S(=O)(=O)N3CCCCCC3)c21	n	u	n	n	n	n
CCCc1nc2c3ccccc3ccn2c1Cc1cccc(Cl)c1	x	n	x	26µM	n	u
CS(=O)(=O)c1ccc2nc(NC(=O)Nc3ccc(Cl)c(Cl)c3)sc2c1	n	n	n	u	n	n
c1ccc(CCNc2ncnc3scc(C4COc5ccccc5O4)c23)cc1 (centres undefined)	u	13µM	n	n	u	n
CCC(=O)OC1=C(C(C)=O)N(Cc2ccccc2)S(=O)(=O)c2ccccc21	x	n	x	x	n	x
O=c1c2c(nc(NCCO)n1CC1CCCCC1)-c1ccccc1CC21CCCC1	23.1µM	u	n	u	u	u
Cc1cc(Cl)c(S(=O)(=O)N2CCN(c3ccc(F)cc3)CC2)cc1OCC(=O)NC1CCCCC1	n	u	n	u	0.73µM	n
CCN(CC)c1ccc(NC(=O)c2ccco2)c(C)c1	n	n	n	n	n	n
C/C(=N\NC(=O)CCc1ccccc1)C1C(=O)c2ccccc2C1=O	n	9.2µM	u	u	u	u
Cc1ccccc1Oc1nc2c(C)cccn2c(=O)c1/C=C(\C#N)C(=O)NC1CCS(=O)(=O)C1 (centres undefined)	u	n	n	u	n	13µM
COc1ccc(N=C2C(=O)Nc3ccccc32)cc1	n	n	u	u	n	n
OC(CSc1nnnn1-c1ccccc1)Cn1c2ccccc2c2ccccc21 (centres undefined)	x	21µM	x	n	u	u
COc1cc(/C=C2\SC(=Nc3ccccc3)N(Cc3ccco3)C2=O)ccc1OC(C)C(=O)O (centres undefined)	u	n	n	n	u	n
SMILES	MCF10A rereplic	KB-V1 cytotox	SW480 rerep	HT1080NT lethal	KB-3-1 cytotox	HT1080 IDH1KD tx
CSc1nc(Sc2ccccc2Cl)c2ccccc2n1	23µM	u	u	u	u	u
CCOc1cc(CNCCCN2CCOCC2)ccc1OCC(=O)Nc1cccc2ccccc12	n	n	u	10µM	n	11µM
CCCN1CNc2c(c(=O)[nH]c(=S)n2CCc2c(C)cccc2C)C1	x	x	x	n	x	n
COc1ccc(C(CNC(=O)c2cccc(Br)c2)N2CCCC2)cc1 (centres undefined)	u	u	u	n	n	n
CC(=O)Nc1ccc(S(=O)(=O)NNC(=O)NC23CC4CC(CC(C4)C2)C3)cc1	n	n	n	n	n	n
COc1ccc(Cn2c(CO)cnc2SCc2cccc(C)c2)cc1	x	n	x	x	n	x

Compound activity: PubChem BioAssay, National Center for Advancing Translational Sciences (NCATS)
